Measured values as given in PubChem BioAssay (Tox21).
Records with an inconclusive call do not appear. A number with no mark means an inactive call. Active and inactive are the calls of the source. Calls come from the whole dose curve; as a rule, active = well fitted cell-killing curve with a large enough effect in the repeat runs; inconclusive = weak or mixed curves, or effect the other way; inactive = flat fitted curve, though single readings scatter.
% is set by controls: 0 for no effect and ±100 for the full control effect.

Assay: qHTS assay to identify small molecule antagonists of the retinoid acid receptor (RAR) signaling pathway - cell viability counter screen (AID 1159551); note: nearly all actives have a fitted effect of over 35% in size
Conditions: C3RL4 cells viability, ATP luminescence (CellTiter-Glo), 6 h; series mostly up to 92.4 µM
Excerpt: U.S. Tox21 Program National Center for Advancing Translational Sciences [NCATS] NIH Chemical Genomics Center [NCGC] U.S. Environmental Protection Agency [EPA] National Institutes of Environmental Health Sciences [NIEHS] National Toxicology Program [NTP] U.S. Food and Drug Administration [FDA] Tox21 Assay Overview: All-trans Retinoic acid (atRA) is the potent natural metabolite of retinol and plays an important role in normal embryonic development and maintenance of cellular phenotype in adult animals. atRA is the activating ligand for the retinoic acid receptors (RARs) which form heterodimers with retinoid X receptors (RXRs) on the retinoic acid response element (RARE). Through activation of the RAR/RXRs nuclear receptors, atRA regulates the transcription of a large number of protein-coding genes and regulatory RNAs. Intracellular levels of atRA are controlled by the retinol signaling pathway (RSP) that regulates the biosynthesis and catabolism of atRA to maintain physiological levels. Chemicals that interfere with the RSP can cause abnormal intracellular levels of atRA and therefore are potential developmental toxicants. To assess compounds for the potential adverse effect on embryonic development through interfering with retinol signaling, a cell-based RARE luciferase reporter gene assay was used. C3RL4 cell line (OARSA/CFSAN/FDA, Laurel, MD) was used to screen Tox21 10K compound library for identifying inhibitors of the RSP. Also cytotoxicity was assessed by determining the viability of cells based on the quantitation of ATP.
Tox21 Assay Protocol Summary: C3RL4 cells were seeded at 1,000/well in 4 uL of assay medium into white solid 1,536-well tissue culture plates (Greiner Bio-One North America Inc. Monroe, NC) using a Multidrop Combi (Thermo Scientific, Waltham, MA) dispenser. After incubation at 37 C and 5% CO2 for an overnight, 23 nL of compounds dissolved in DMSO, positive control or DMSO only were transferred by a Pintool station (Kalypsys, San Diego, CA). One ul of 1 uM (final concentration) of Retinol was added right after the compound addition by using a Flying Reagent Dispenser (FRD) (Aurora Discovery, San Diego, CA). After 6 hr incubation at 37 C and 5% CO2, 5 uL of CellTiter-Glo reagent (Promega Corporation, Madison, WI) was added to each assay plate using an FRD. Luminescence was quantified on a ViewLux plate reader (PerkinElmer, Waltham, MA) after 30 min incubation at room temperature.
In the case of `COC[C@H](c1ccc(C(F)(F)F)cc1)N1CCN(C2(C)CCN(C(=O)c3c(C)ncnc3C)CC2)C[C@H]1C`, the outcome is reported as “inactive”.
With `CN(C)N=Nc1ccccc1` the outcome was “inactive”.
In the case of `C=C(C)C(=O)NCCC[N+](C)(C)C`, the outcome is reported as “inactive”.
With `C[C@H]1O[C@@H](n2cc(F)c(=O)[nH]c2=O)[C@H](O)[C@@H]1O` the outcome was “inactive”.
With `CCO[Si](CCCN=C=O)(OCC)OCC` the outcome was “inactive”.
In the case of `CCCCCCOC(=O)c1ccccc1O`, the outcome is reported as “inactive”.
With `COC(=O)[C@H]1[C@H]2C[C@@H]3c4[nH]c5cc(OC)ccc5c4CCN3C[C@H]2C[C@@H](OC(=O)COc2ccc(OC)cc2)[C@@H]1OC` the outcome was “inactive”.
`FC(F)(F)C(F)(F)C(F)(F)C(F)(F)C(F)(F)C(F)(F)C(F)(F)C(F)(F)C(F)(F)C(F)(F)F` showed an activity change, negative = cytotoxicity of 5.5% [at 8.39 µM].
For `C(=C(c1ccccc1)c1ccccc1)c1ccccc1`, the outcome was “inactive”.
With `CN(C)CCOC(c1ccc(Cl)cc1)c1ccccn1` (stereo not given) the outcome was “inactive”.
For `O=C1C(CCS(=O)c2ccccc2)C(=O)N(c2ccccc2)N1c1ccccc1` (stereo not given), the outcome was “inactive”.
In the case of `CCOC(=O)Cn1c(=O)sc2cccc(Cl)c21`, the outcome is reported as “inactive”.
With `NCCNC(=O)c1ccc(Cl)cn1` the outcome was “inactive”.
Work on `C1CCCCCCCCCCC1` yielded an activity change, negative = cytotoxicity of -2.08% [at 19 µM].
In the case of `Cn1cnc2c(=O)[nH]c(N)nc21`, the outcome is reported as “inactive”.
With `OC1OC[C@@H](O)[C@H](O)[C@H]1O` (stereo not given in full) the outcome was “inactive”.
For `CC(C)c1cccc(C(C)C)c1N`, the outcome was “inactive”.
For `CC(C)(O)c1ccccc1`, the outcome was “inactive”.
For `C#CC(O)CCCCC` (stereo not given), the outcome was “inactive”.
In the case of `C=CC(=O)OCCCCCC`, the outcome is reported as “inactive”.
In the case of `CC(=O)N[C@@H](CCC(N)=O)C(=O)O`, the outcome is reported as “inactive”.
In the case of `OCCN1C[C@H](O)[C@@H](O)[C@H](O)[C@H]1CO`, the outcome is reported as “inactive”.
For `CCc1cc(S(=O)(=O)O)c2cc(C(C)C)cccc1-2`, the outcome was “inactive”.
In the case of `Nc1nc(F)nc2c1ncn2[C@@H]1O[C@H](CO)[C@@H](O)[C@@H]1O`, the outcome is reported as “inactive”.
In the case of `O=C(O)c1ccccc1-c1ccc(C(F)(F)F)cc1`, the outcome is reported as “inactive”.
For `CC(C)(C)CC(C)(C)N`, the outcome was “inactive”.
With `CCCOCC(C)OCC(C)O` (stereo not given) the outcome was “inactive”.
For `O=C1CC2(CCCC2)CC(=O)N1`, the outcome was “inactive”.
In the case of `CCCCCCCCCCCCCCC`, the outcome is reported as “inactive”.
With `CCCCCCC(CCCCCCCCCCC(=O)OCC(COC(C)=O)OC(C)=O)OC(C)=O` (stereo not given) the outcome was “inactive”.
For `C=CCOCC(O)CS(=O)(=O)O` (stereo not given), the outcome was “inactive”.
In the case of `CO`, the outcome is reported as “inactive”.
With `CCCCCCCCCCCCCCCCCC(=O)OCCCCCCCCCCCCCC(C)C` the outcome was “inactive”.
With `Cc1ccc(Nc2ccc(O)c3c2C(=O)c2ccccc2C3=O)cc1` the outcome was “inactive”.
With `CC/C=C\C#N` the outcome was “inactive”.
For `CC(C)=CCC/C(C)=C/C(=O)O`, the outcome was “inactive”.
In the case of `Cc1c(C)n(CCN(C)C)c2ccc(C(=O)OCCN(C)C)cc12`, the outcome is reported as “inactive”.
In the case of `CC1(C)SC(C)(C)SC(C)(C)S1`, the outcome is reported as “inactive”.
With `CCC(C)OC(=O)N1CCCCC1CCO` (stereo not given) the outcome was “inactive”.
In the case of `CC(C)c1ccc2oc3nc(N)c(C(=O)O)cc3c(=O)c2c1`, the outcome is reported as “inactive”.
